Most compounds without a hit are left out; they make up all but 4.2% or so of the library.
NLRP3 yeast inh: inhibitors of NALP3 inflammasome in yeast; Yeast reconstituted NLRP3/ASC/caspase-1, beta-gal luminescence, 24 h; inhibition, % at 10 µM; 0.39% of 330,000 active;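 active = inhibition of 50% or more; inactive = inhibition below 50%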;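 note: plate controls were induced DMSO wells for no effect and uninduced yeast grown without galactose for full effect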
tim10-1 inh: inhibits growth of tim10-1 mutant yeast; AID 463190; 2.2% of 330,000 active; inhibition, % at 20 µM; S. cerevisiae tim10-1 ts strain growth, BacTiter-Glo, 24 h;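 active = inhibition of at least 40%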;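 note: mutant grown at 25 °C; 0% = DMSO wells with yeast and 100% = wells holding no yeast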
V-ATPase pHluor: yeast V-ATPase proton transport regulation by pHLuorin | 0.37% of 350,000 active | response, % at 10 µM | S. cerevisiae, pHLuorin cytosolic pH fluorescence | AID 504577; in the data active = response mostly above about 7.3%, no sharp cut-off; inactive = mostly below about 5.4%; note: actives read high
TIM10 inh: growth inhibitors of TIM10 yeast strain. S. cerevisiae TIM10 strain growth, BacTiter-Glo luminescence, 24 h. inhibition, % at 10 µM. 1.4% of 330,000 active. AID 463195;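 active = inhibition of 40% or more at the single tested concentration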;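 note: wild-type TIM10 isogenic control strain grown at permissive 25 °C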
tim23-1 inh: growth inhibitors of tim23-1 mutant yeast. S. cerevisiae tim23-1 growth, BacTiter-Glo luminescence, 24 h. inhibition, % at 20 µM. 1.3% of 330,000 active;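 active = growth inhibition of the mutant yeast at or above 50%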;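 note: temperature-sensitive mutant grown at 25 °C; plate controls were DMSO-treated mutant yeast for no effect and medium wells lacking yeast for full effect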
NALP1 yeast inh: NALP1 inhibition. 0.61% of 280,000 active. inhibition, % at 10 µM. S. cerevisiae NALP1/ASC/caspase-1 growth, X-gal OD620, 72 h; in the data active = inhibition mostly above about 24%, no sharp cut-off; inactive = mostly below about 32%
TIM10 conf: confirmation of TIM10 yeast growth inhibitors | shares compounds with TIM10 inh | S. cerevisiae tim10 strain growth, BacTiter-Glo luminescence, 24 h | inhibition, % at 10 µM | 63% of 4,600 active | AID 463215;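 active = inhibition of yeast growth at or above a set limit in either of two replicates at 10 µM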;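 note: this counterscreen used the strain with wild-type TIM10; 0% = yeast with DMSO and 100% = medium wells lacking yeast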
The depositor's hits bear a star.

How did c1ccc(-c2nc3cnccn3c2Nc2ccc3c(c2)OCCO3)cc1 do in these assays?
NLRP3 yeast inh: 4; tim10-1 inh: 34; V-ATPase pHluor: 3; TIM10 inh: 44*; tim23-1 inh: 35; NALP1 yeast inh: 10; TIM10 conf: 12

Results for CN(NS(=O)(=O)c1ccc(F)cc1)c1ncc(C(F)(F)F)cc1Cl ?
NLRP3 yeast inh: 21; tim10-1 inh: 16; V-ATPase pHluor: 1; TIM10 inh: 12; tim23-1 inh: 10; NALP1 yeast inh: 4

How did COc1ccc(NC(=S)NC(=O)C2CCCCC2)cc1 do in these assays?
NLRP3 yeast inh: 19; tim10-1 inh: 20; V-ATPase pHluor: -3; TIM10 inh: -12; tim23-1 inh: 12; NALP1 yeast inh: 19

How did O=C(C=Cc1cccs1)c1ccccc1 do in these assays?
V-ATPase pHluor: 1

How did O=C(CSc1nnc(NC(=O)c2ccc(F)cc2F)s1)NC1CC1 do in these assays?
NLRP3 yeast inh: 17; tim10-1 inh: -15; V-ATPase pHluor: 2; TIM10 inh: 9; tim23-1 inh: 12; NALP1 yeast inh: 19

Results for O=C(COC(=O)c1ccc([N+](=O)[O-])s1)Nc1ccccc1 ?
NLRP3 yeast inh: 16; tim10-1 inh: 17; V-ATPase pHluor: 5; TIM10 inh: 46*; tim23-1 inh: 40; NALP1 yeast inh: 34; TIM10 conf: -7

What do the screens show for `N#Cc1cc(C#N)c(N2CCN(c3cccc(Cl)n3)CC2)nc1N`?
NLRP3 yeast inh: 9; tim10-1 inh: 12; V-ATPase pHluor: -2; TIM10 inh: 41*; tim23-1 inh: 38; NALP1 yeast inh: -3; TIM10 conf: 18

How did Cc1ccc(/C=N/Nc2nc(C)cc(C)n2)cc1 do in these assays?
NLRP3 yeast inh: 16; tim10-1 inh: -12; V-ATPase pHluor: -5; TIM10 inh: 74*; tim23-1 inh: -18; NALP1 yeast inh: -9; TIM10 conf: 9

Results for O=C(Nc1ccc(S(=O)(=O)N2CCCCCC2)cc1)c1ccco1 ?
NLRP3 yeast inh: 8; tim10-1 inh: 34; V-ATPase pHluor: 0; TIM10 inh: 48*; tim23-1 inh: 46; NALP1 yeast inh: 16; TIM10 conf: 23

Results for C=CCN(C(=O)CSc1nc2c(sc3ccccc32)c(=O)n1CCN(CC)CC)c1ccccc1 ?
NLRP3 yeast inh: 19; tim10-1 inh: 39; V-ATPase pHluor: -3; TIM10 inh: 51*; tim23-1 inh: 26; NALP1 yeast inh: 20; TIM10 conf: 20

What do the screens show for `COc1cc(-c2nnc(COC(=O)c3ccc(C)o3)o2)cc(OC)c1OC`?
NLRP3 yeast inh: 4; tim10-1 inh: 22; V-ATPase pHluor: 5; TIM10 inh: 14; tim23-1 inh: 23

Results for COc1ccc(F)cc1S(=O)(=O)NCc1cc(=O)n(C)c(=O)n1C ?
NLRP3 yeast inh: -3; tim10-1 inh: -9; V-ATPase pHluor: -1; TIM10 inh: -5; tim23-1 inh: -15; NALP1 yeast inh: -13

What do the screens show for `O=c1c(-c2nnc(SCc3ccc(Cl)c(Cl)c3)o2)cccn1Cc1ccccc1`?
NLRP3 yeast inh: 23; tim10-1 inh: 33; V-ATPase pHluor: 1; TIM10 inh: 43*; tim23-1 inh: 42; NALP1 yeast inh: -9; TIM10 conf: 30*

What do the screens show for `CCc1ccc2nc3sc(C(=O)N4CCc5ccccc54)c(N)c3cc2c1`?
NLRP3 yeast inh: 1; tim10-1 inh: 13; TIM10 inh: 12; tim23-1 inh: -2; NALP1 yeast inh: 1

How did CN1c2ccccc2-c2nc3ccccc3n2C1c1ccccn1 (stereo not drawn) do in these assays?
NLRP3 yeast inh: -6; tim10-1 inh: 24; V-ATPase pHluor: 1; TIM10 inh: 43*; tim23-1 inh: -2; NALP1 yeast inh: 3; TIM10 conf: 10

What do the screens show for `CC(NC(=S)Nc1ccc(OC(F)F)c(Cl)c1)C(C)(C)C` (stereo not drawn)?
NLRP3 yeast inh: 6; tim10-1 inh: 38; V-ATPase pHluor: 3; TIM10 inh: 51*; tim23-1 inh: 30; NALP1 yeast inh: 6; TIM10 conf: 38*

Results for COC(=O)C1CCN(C(=O)CC(NC(=O)C(F)(F)F)c2cccs2)CC1 (stereo not drawn) ?
NLRP3 yeast inh: -4; tim10-1 inh: 4; V-ATPase pHluor: -3; TIM10 inh: -6; tim23-1 inh: -1; NALP1 yeast inh: 5

Results for N#CC1=C(N)SC(N)=C(C#N)C1CCc1ccccc1 ?
NLRP3 yeast inh: 28; tim10-1 inh: 30; V-ATPase pHluor: 5; TIM10 inh: 70*; tim23-1 inh: 33; NALP1 yeast inh: -3; TIM10 conf: -14

How did COc1cc2c(cc1NC(=O)CN(C)Cc1nc3ccccc3c(=O)[nH]1)oc1ccccc12 do in these assays?
NLRP3 yeast inh: 18; tim10-1 inh: 27; V-ATPase pHluor: -2; TIM10 inh: 42*; tim23-1 inh: 27; NALP1 yeast inh: 22; TIM10 conf: -25

Results for O=C(Nc1nccs1)c1ccc2nccnc2c1 ?
NLRP3 yeast inh: 16; tim10-1 inh: 24; V-ATPase pHluor: 0; TIM10 inh: 41*; tim23-1 inh: 40; NALP1 yeast inh: -6; TIM10 conf: 39*

What do the screens show for `O=C(Nc1cc(Sc2ccccn2)cc([N+](=O)[O-])c1)c1ccc(Cl)cc1`?
NLRP3 yeast inh: -2; tim10-1 inh: 2; V-ATPase pHluor: 2; TIM10 inh: 2; tim23-1 inh: 2; NALP1 yeast inh: -2

What do the screens show for `CC(C)c1nnc(NC(=O)CCS(=O)(=O)Cc2ccccc2)s1`?
NLRP3 yeast inh: -1; tim10-1 inh: -26; V-ATPase pHluor: -1; TIM10 inh: 10; tim23-1 inh: -6; NALP1 yeast inh: 6

What do the screens show for `CCOc1ccc(NC(=O)COC(=O)CC2CCCCC2)cc1`?
NLRP3 yeast inh: 12; tim10-1 inh: -21; V-ATPase pHluor: -3; TIM10 inh: 15; tim23-1 inh: 31

What do the screens show for `CCCC(=O)NC(c1ccc2c(c1)OCO2)c1cc(Cl)c2cccnc2c1O` (stereo not drawn)?
NLRP3 yeast inh: 9; tim10-1 inh: 34; V-ATPase pHluor: 4; TIM10 inh: -16; tim23-1 inh: 43; NALP1 yeast inh: 6

Results for CCC(C)(C(=O)NC1CCCC1)N(Cc1cccs1)C(=O)Cc1cccs1 (stereo not drawn) ?
NLRP3 yeast inh: 33; tim10-1 inh: 23; V-ATPase pHluor: -1; TIM10 inh: 45*; tim23-1 inh: 21; NALP1 yeast inh: 3; TIM10 conf: 16

How did Cc1c(C(=O)NCc2cccnc2)oc2ccc(S(=O)(=O)N3CCCCCC3)cc12 do in these assays?
NLRP3 yeast inh: -2; tim10-1 inh: 21; V-ATPase pHluor: -3; TIM10 inh: 43*; tim23-1 inh: 26; NALP1 yeast inh: -5; TIM10 conf: 21

Results for CCCCn1c(N)c(N(CCOC)C(=O)c2cc(C)oc2C)c(=O)[nH]c1=O ?
NLRP3 yeast inh: 22; tim10-1 inh: 1; V-ATPase pHluor: 0; TIM10 inh: -4; tim23-1 inh: 16

How did N#C/C(=N\Nc1cc(Cl)cc(Cl)c1)c1nnc2n1CCCCC2 do in these assays?
NLRP3 yeast inh: 11; tim10-1 inh: 35; V-ATPase pHluor: -1; TIM10 inh: 41*; tim23-1 inh: 13; NALP1 yeast inh: 21; TIM10 conf: 28
